The values below come from PubChem BioAssay AID1347416 (National Center for Advancing Translational Sciences (NCATS), 2020).

SMILES strings stand for the structures. Screen size: about 4,100 compounds; about 1,600 (39%) were called active. Inconclusive results (about 25%) are left out. Some of the results follow. A number with no mark means an inactive call. Calls follow the shape of the dose curve; as a rule, active = well fitted inhibition curve with a large enough effect; inconclusive = small, poorly fitted or top-dose-only effect; inactive = no such curve, though single readings can be large or run the other way.
% is scaled to controls: 0 for no effect and ±100 for the full control effect; potency is read from the fitted curve at half-maximal effect.

The test is described as follows: qHTS Validation assay for Inhibitors of Plasmodium falciparum Dd2 growth in vitro. Also: nearly all actives have a fitted effect of over 70% in size. The note with it: P. falciparum Dd2 in RBCs, SYBR Green growth, 72 h; series mostly up to 28.7 µM; activity change, negative = inhibition: at the top concentration. Summed up: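 P. falciparum Dd2-infected red blood cells (2.5% hematocrit, 0.3% parasitemia) grown 72 h at 37 °C under 5% O2 with compounds in a titration, 29 uM to 0.5 nM final. Growth read as SYBR Green-1 fluorescence after ~16 h lysis; artesunate 300 nM as positive control.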
Consider `CCC(=O)C1=C(c2ccc(OC)c(OC)c2)N(C(=O)CC)n2c(CC)nnc2S1`, for which the Potency is 4.73 µM (active). In the case of `CCOc1ccc(C(=O)Nc2cc(C)on2)cc1`, the “activity change, negative = inhibition” value was -10.9%. Take `CC(C)c1nc2c(c(-c3ccc(O)cc3)n1)CCN(Cc1ccc(OC(F)(F)F)cc1)CC2`: the Potency is 2.99 µM (active). With `COc1cccc(CC(=O)NCCn2ccn3nc(-c4ccc(C)cc4C)cc3c2=O)c1`, the “activity change, negative = inhibition” value was -12.7%. Regarding `CCOC(=O)c1sc2nc3c(SCCC#N)cc(C(=O)c4cc(F)ccc4O)cn3c(=O)c2c1C`, the Potency was 1.68 µM (active). Take `CCC(C)NC(=O)N1CC(Oc2ccc(-c3noc(C4CCOCC4)n3)cc2)C1` (centres undefined): the “activity change, negative = inhibition” value is -7.58%. For `O=C(C1CCCC1)N1CCN(c2nnc3c(Cl)cccn23)CC1`, the “activity change, negative = inhibition” value is -1.29%. For the molecule `CCCCC(O)(c1ccc(F)cc1)C(CN1CCOCC1)c1ccc(Cl)cc1` (centres undefined), the Potency is 5.96 µM (active). Same read-out and setting: in the case of `CCC(=O)C1=C(c2cccc([N+](=O)[O-])c2)N(C(=O)CC)n2c(nnc2C2CCCCC2)S1` it was 1.88 µM (active). As for `Cc1sc(NC(=O)c2ccco2)c(C(c2cccnc2)N2CCC(C)CC2)c1C` (centres undefined), the Potency is 5.31 µM (active). Turning to `CNC(=O)[C@H]1C[C@H](Oc2ccccc2)CN1C(=O)CCc1nc2ccccc2[nH]1`, the “activity change, negative = inhibition” value is 4.06%. The same measure, in the same setting: next, `Cc1ccc(CC(=O)NCc2nnc3c(-c4nc(C(C)C)no4)cccn23)cc1`: 2.86%; `CN1CC2(CCN(S(=O)(=O)c3ccc(C#N)cc3)CC2)CC1C(=O)N1CCOCC1` (centres undefined): 1.39%. Take `CC1CCN(c2nc3c(S(=O)(=O)c4ccccc4)nnn3c3ccc(Cl)cc23)CC1`: the Potency was 2.66 µM (active).

In the case of `O=C(c1cc(NC(=O)C23CC4CC(CC(C4)C2)C3)cc(NC(=O)C23CC4CC(CC(C4)C2)C3)c1)N1CCCCC1`, the Potency was 5.96 µM (active). Regarding `COC[C@@H]1CN(C(=O)c2cc3ccccc3[nH]2)C[C@H]1c1ccncc1`, the “activity change, negative = inhibition” value is -20.6%.

Take `COc1cccc(CN2CCc3c(cc(C(=O)NCc4ccccn4)n3C)C2)c1`: the Potency was 15 µM (active).

`O=C(c1ccsc1)N1CCN(c2nnc3ccc(C(F)(F)F)cn23)CC1`: the “activity change, negative = inhibition” value was -20.5%. On the same count and under the same terms, next, `COc1cccc(OC)c1C(=O)Nc1cccc(-c2nc3cc(C)cc(C)c3o2)c1`: 46.6%; `COc1ccc(C(=O)Nc2ccc([C@H]3OCC(=O)N(C(C)C)[C@@H]3CO)cc2)cc1`: 44.9% [at 43.1 µM].

As to `CN1CCN(c2cc(=O)c3ccnc(-c4cn[nH]c4)c3o2)CC1`, the “activity change, negative = inhibition” value is 14.8% [at 43.1 µM]. With `Cn1cccc1CN1CCC(N2CC(OCC3CC3)C23CCCCC3)CC1` (centres undefined), the Potency was 7.5 µM (active). As for `C=CCO[C@@H]1CCN2C(=O)c3cc(-c4cc(Cl)ccc4OC)ccc3NC(=O)[C@H]12`, the “activity change, negative = inhibition” value was -16.7% [at 43.1 µM]. Take `COc1ccc(N2CCN(c3cc(C4CC(N)C4)nc(N)n3)CC2(C)C)cc1` (centres undefined): the Potency is 2.99 µM (active). Consider `O=C1Nc2ccc(-c3ccccc3F)cc2C(=O)N2CCN(C(=O)c3ccccc3)C[C@H]12`, for which the “activity change, negative = inhibition” value was -15.2% [at 43.1 µM]. Take `O=C(COc1ccccc1)N1CCCC(n2cc(-c3nc(C4CC4)no3)nn2)C1` (centres undefined): the “activity change, negative = inhibition” value was -15.8%. `COc1ccc(CN2CCCC(N3CCc4ccccc4C3)C2)c(O)c1` (centres undefined): the Potency is 2.99 µM (active). `CN1CCN(c2ccc(-c3noc([C@@H]4CCCN4C4CCCCC4)n3)cn2)CC1`: the Potency was 19.3 µM (active). `CCN1Cc2nc(OC)c(CNC(=O)C(C)n3cc(C)cn3)cc2C1=O` (centres undefined): the “activity change, negative = inhibition” value was 0%. For the molecule `CCOC(=O)c1c(CN(CC)CC)n(C)c2cc(Br)c(O)cc12`, the Potency is 9.44 µM (active).

`Cc1ccc(S(=O)(=O)N2CC3CCCC2C3)cc1` (centres undefined): the “activity change, negative = inhibition” value was -6.85%. Take `COc1ccc(-c2noc(-c3cccn3CC(=O)N(C)c3ccc(F)cc3)n2)cc1F`: the “activity change, negative = inhibition” value was -29.9%.

For the molecule `CC(=O)Nc1ccc(/C(C)=N\NC(=O)c2ccc(-c3ccccc3)cc2)cc1`, the “activity change, negative = inhibition” value is 18.3%. Still for that read-out and setting: in the case of `Cc1nonc1CC(=O)N1CCCC(CNS(=O)(=O)c2cccs2)C1` (centres undefined) it was 47.9%. Regarding `CN(c1ccccc1)c1cc(=O)c2ccnc(-c3ccccc3O)c2o1`, the “activity change, negative = inhibition” value is -13.3% [at 43.1 µM].

As for `Cc1noc([C@@H]2CN(C(=O)c3cccc(C(F)(F)F)c3)C[C@H]2C(N)=O)n1`, the “activity change, negative = inhibition” value is 17.3%. For the molecule `Cc1cccc(CCNC(=O)CCS(=O)(=O)c2cc3c(cc2Cl)NC(=O)CO3)c1`, the “activity change, negative = inhibition” value is 22.2%. Turning to `COc1ccc(C(O)(CCC(C)C)C(CN2CCOCC2)c2ccccc2)cc1` (centres undefined), the Potency was 5.31 µM (active). For `C=C(C)COc1ccc(-c2ncnc(C(F)(F)F)c2-c2ccccc2)c(O)c1`, the Potency is 2.37 µM (active). With `CCN(CC)CCCC(C)Nc1cc(/C=C/c2ccccc2Cl)nc2cc(Cl)ccc12` (centres undefined), the Potency is 0.842 µM (active). As for `Cc1ccccc1C(=O)Nc1cccc(-c2nc3cccnc3s2)c1`, the “activity change, negative = inhibition” value was 6.23%. Regarding `CCN1CCN(c2cc(C)c3cc(NC(=O)/C=C/c4ccc(C)cc4)ccc3n2)CC1`, the Potency was 4.22 µM (active).

Consider `CCn1cc(C(=O)O)c(=O)c2cnc(N3CCN(C(=S)Nc4ccccc4)CC3)nc21`, for which the Potency is 3.76 µM (active).

Turning to `Cc1cc(C)n(CC(=O)N2C[C@@H](COc3ccccc3)[C@H](C(N)=O)C2)n1`, the “activity change, negative = inhibition” value is 15.8%.

`CC(C)(C)n1nnnc1C(c1cc2cc3c(cc2[nH]c1=O)OCO3)N1CCN(c2ccccc2)CC1` (centres undefined): the Potency is 7.5 µM (active). As for `Cc1ccc(S(=O)(=O)N[C@@H]2CN(C)C[C@H]2CN(C)C)cc1F`, the Potency is 15 µM (active). As for `COC(=O)c1ccc(Nc2ncnc3c2nc2n3CCCC2)cc1`, the “activity change, negative = inhibition” value was -21.5%.

Regarding `Cc1cc(NC(=O)CSc2ccc3nnc(-c4cccc(F)c4)n3n2)no1`, the Potency is 5.96 µM (active). In the case of `O=C(N/N=C(\CC(=O)c1cccs1)C(F)(F)F)c1ccncc1`, the “activity change, negative = inhibition” value was 13%.

As to `Cc1cc(F)ccc1NC(=O)Cn1c(=O)ccc2cc(S(=O)(=O)N3CCC(C)CC3)ccc21`, the “activity change, negative = inhibition” value was 1.53%. Take `O=C(Nc1cc(C(F)(F)F)cc(C(F)(F)F)c1)Nc1cnn(-c2ccc([N+](=O)[O-])cc2)c1C(F)(F)F`: the Potency was 6.68 µM (active). Still for that read-out and setting: next, `CC1(C)Cc2ccccc2C2=NNC(=O)C2=N1`: 3.35 µM (active).

Take `O=C(CC(c1ccc(F)cc1)c1cn(Cc2ccccc2)c2ccc([N+](=O)[O-])cc12)N1CCOCC1` (centres undefined): the Potency is 9.44 µM (active). For `O=S(=O)(Nc1cc2nc3ccccc3nc2n1Cc1ccccc1)c1ccc(Cl)cc1`, the Potency is 1.19 µM (active).

As for `COc1ccc(-c2nc3sc(CCNC(=O)c4ccc(C(C)(C)C)cc4)c(C)n3n2)cc1`, the Potency is 2.11 µM (active). `CCCCc1c(C)c(C#N)c2nc3ccccc3n2c1Nc1c(C)n(C)n(-c2ccccc2)c1=O`: the Potency is 2.66 µM (active).

As to `CC(C)(C)c1ccc(C(=O)N2CCN(Cc3cc(=O)n4nc(-c5ccccc5F)sc4n3)CC2)cc1`, the “activity change, negative = inhibition” value is 19%. For the molecule `Cc1ccc(C)c(-c2cc3c(=O)n(CCNC(=O)c4ccncc4)ccn3n2)c1`, the “activity change, negative = inhibition” value was 0.395%. Turning to `CCN(CC)c1ccc(NC(=O)COc2ccccc2C#N)cc1S(=O)(=O)Nc1ccccc1OC`, the Potency was 7.5 µM (active). Regarding `COc1cccc(CC(=O)N2CCCC(CN3CCCC3)CC2)c1` (centres undefined), the Potency is 15 µM (active). As for `COc1nccnc1NC1CCN(C(=O)Cc2ccccc2)CC1`, the “activity change, negative = inhibition” value was 20.1%. The same measure, in the same setting: in the case of `Cc1noc(-c2cn(C3CCN(C(=O)Cc4ccc(OC(F)(F)F)cc4)CC3)nn2)n1` it was -9.53%. Consider `COc1ccc(S(=O)(=O)N2CCc3cc(OC)c(OC)cc3C2)cc1`, for which the “activity change, negative = inhibition” value is 22.2%. For `CCc1cc(C(=O)OC)c(NC(=O)CN2CCN(C(=O)c3ccco3)CC2)s1`, the Potency was 5.96 µM (active).

For the molecule `CCOC(=O)c1cnc2ccc(OC)cc2c1Nc1ccc(N2CCN(C)CC2)cc1`, the Potency is 1.68 µM (active). For `O=C(NC1CC1)c1ccc(CSCc2cccc(F)c2)o1`, the Potency was 8.41 µM (active).

`CCn1cc(-c2ccncc2)cc1C(=O)NCc1cccc(OC)c1`: the “activity change, negative = inhibition” value is -24.5%. As for `O=C(NC1CCCC1)N1CCC(Cc2nncn2CC2CC2)CC1`, the “activity change, negative = inhibition” value is 22.2%. Regarding `Cc1ccc(C)c(N=Nc2nc3ccccc3n2C)c1`, the Potency is 0.299 µM (active).

As for `Cc1cccn2c(=O)c3cc(C(=O)NC(C)c4ccccc4)c(=N)n(CCOCCO)c3nc12` (centres undefined), the Potency is 10.6 µM (active). Still for that read-out and setting: next, `Cc1noc(C)c1-c1cc2c(cc(-c3ccccc3)n2C)c(-c2ccnn2C)n1`: 8.63 µM (active). In the case of `COc1ccc2cc1Nc1ccc(cc1)C[C@H](NCc1ccc3c(c1)CCO3)C(=O)N(C)[C@H](C(=O)NCCC(C)C)C2`, the Potency is 3.35 µM (active).

In the case of `Cc1ccc(C(=O)NCCn2c(C)cc3ccccc32)cc1C`, the “activity change, negative = inhibition” value is 0%. Turning to `COc1ccc(C(CCN2CCCCC2)c2c(O)cc(OC)cc2OC)cc1` (centres undefined), the Potency is 1.33 µM (active).

On to `Cn1c(SCC(=O)N2c3ccccc3CCc3ccccc32)nnc1-c1cc2ccccc2cc1O`, for which the Potency was 8.41 µM (active). On to `OC(COc1ccccc1CNCCc1ccccc1)CN1CCSCC1` (centres undefined), for which the Potency was 2.11 µM (active).

As for `Cc1ccccc1C(=O)N1CCCCC12Cc1ccccc1NC2=O` (centres undefined), the “activity change, negative = inhibition” value is 40.8% [at 43.1 µM]. As for `O=C1NC(=NC2CCCC2)C2(CCN(Cc3ccccc3)C2)N1c1cc(F)cc(F)c1` (centres undefined), the Potency is 7.5 µM (active). `Cc1ccc2c(c1)c(C(=O)N1CCC3(CCNC(=O)CC3)CC1)nn2C`: the “activity change, negative = inhibition” value is 46.6%. For the molecule `CCCCNc1cc(C)nc(NCc2ccccc2)n1`, the Potency was 9.44 µM (active). For `CC(=O)NC1CC(c2cc(NCCCOC3CCN(C)CC3)ncn2)C1` (centres undefined), the “activity change, negative = inhibition” value was 29%. As for `CC(NCc1ccccc1)c1ccccc1O` (centres undefined), the Potency was 5.31 µM (active). On to `CC(Sc1nc2cc([N+](=O)[O-])ccc2n1-c1cccc(C(F)(F)F)c1)C(=O)NC(N)=O` (centres undefined), for which the “activity change, negative = inhibition” value was -0.926%. In the case of `CCN(Cc1nc2ccccc2n1C)c1ccccc1`, the “activity change, negative = inhibition” value is 6.82%.

Take `C=C(C)COc1ccc(-c2ncncc2-c2ccc(Br)cc2)c(O)c1`: the “activity change, negative = inhibition” value was -25.8%. As for `CNCC(=O)N1CCC2(CC1)CN(CCOc1ccccc1)C(=O)O2`, the “activity change, negative = inhibition” value is 40.8%. The same measure, in the same setting: next, `O=C(NCc1ccccc1F)C1CCN(C(=O)c2ncn3c2COC(c2ccc(F)cc2)C3)CC1` (centres undefined): 14.3%. For `Oc1ccc(CN2CCCCC2)nc1-c1ccccc1`, the Potency is 0.531 µM (active). On to `Cc1[nH]c2c(C)cccc2c(=O)c1Br`, for which the Potency was 5.31 µM (active).
